Source: PubChem (several laboratories)
Furin inh = inhibitors of human furin; P09958; purified furin, fluorogenic substrate cleavage; inhibition, % at 20 µM or 30 µM; AID 463115; actives 0.061% (n = 220,000); in the data active = inhibition above about 25%
p47phox inh = inhibitors of human p47phox binding; P14598; p47phox/p22phox peptide binding, fluorescence polarization, 2 h; inhibition, % at 24.7 µM; actives 0.53% (n = 220,000); AID 1274;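 active = inhibition above about 30%, limit read from the data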;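 note: 0% = p47phox with labelled peptide and 100% = labelled peptide alone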
Target sequence (P14598 whole entry, looked up): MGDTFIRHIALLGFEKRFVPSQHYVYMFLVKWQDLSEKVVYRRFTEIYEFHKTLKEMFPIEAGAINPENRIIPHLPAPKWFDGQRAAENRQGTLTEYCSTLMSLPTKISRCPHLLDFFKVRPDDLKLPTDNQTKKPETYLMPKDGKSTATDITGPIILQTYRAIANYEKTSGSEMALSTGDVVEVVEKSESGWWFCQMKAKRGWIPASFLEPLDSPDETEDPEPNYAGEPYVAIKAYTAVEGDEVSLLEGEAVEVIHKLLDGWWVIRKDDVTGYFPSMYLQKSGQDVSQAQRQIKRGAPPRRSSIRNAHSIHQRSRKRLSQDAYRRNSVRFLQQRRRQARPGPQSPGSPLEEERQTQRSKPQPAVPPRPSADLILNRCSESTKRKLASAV
EP2 antag = inhibitors of human EP2 prostaglandin E2 receptor | P43116 | AID 1422 | inhibition, % at 25 µM | actives 0.52% (n = 260,000) | C6 glioma cells expressing human EP2, cAMP TR-FRET; cells stimulated with saturating PGE2;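 active = percent inhibition above 40 after rounding to a whole number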;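 note: rat C6 glioma host cells with rolipram phosphodiesterase inhibitor present; the protocol text gives 20 µM as final concentration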
EP2 mod = EP2 receptor (human) modulation | P43116 | induction, % at 25 µM | EP2-expressing cells, cAMP HTRF FRET, PGE2 co-stimulation | actives 0.83% (n = 260,000) | AID 940;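 active = compounds whose cAMP rise, as percent of the full-agonist control response, exceeds 60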;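 note: rat C6 glioma line stably carrying human EP2 under a CMV promoter; the protocol text gives 20 µM as final concentration; 100% = response of wells given 1 µM PGE2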
Wee1 degr inh = human Wee1 degradation inhibition, primary screen | HeLa Luc-Wee1K328M stability, luciferase luminescence; 100% = proteasome inhibitor MG132 effect | AID 1321 | actives 1.2% (n = 220,000) | reporter increase, % at 5 µM | P30291;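 active = activation above the mean of all tested compounds plus 3 SD, set per screening run, cut at about 8.8% in these data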;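 note: cells exposed to compound for 20 h before luminescence read; 0% = DMSO alone and 100% = MG132 at 30 µM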
HSV augment = HSV replication enhancement. HSV replication augmentation in cells, fold increase. maximum fold increase. actives 0.005% (n = 220,000); in the data active = maximum fold increase above about 1.5; tested in PC3 cells
EP2 cAMP induct = EP2 receptor cAMP induction, counter-screens negative | shares compounds with EP2 mod | C6 glioma EP2 cells, cAMP HTRF induction; plus low (about EC15) PGE2 agonist | calls only at 20 µM (by protocol) | actives 47% (n = 1,300) | AID 1080;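 active = cAMP induction above 50% in the main assay while under 30% in all four parallel counter assays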;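 note: rat C6 glioma cells stably expressing human EP2 receptor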
Starred values were filed as active, the others as inactive; i = inactive; nt = not tested or not shown; + = active, no number; ! = not active in a repeat. This is a sample that favours compounds with a hit; in the whole collection about 2.8% have one here.

SMILES	Furin inh	p47phox inh	EP2 antag	EP2 mod	Wee1 degr inh	HSV augment	EP2 cAMP induct
Cc1ccc(C)n1-n1c(C)nc2scc(-c3cccs3)c2c1=O	-17.6	-8.0	2.3	55.5	8.2	i	i
CC(=O)c1ccc(-n2c(C)ccc2-c2ccccc2)cc1	-10.6	-12.4	3.7	89.8*	1.1	i	+
COc1ccc(-c2nnn(CC(=O)c3ccc4c(c3)OCCO4)n2)cc1	nt	nt	13.3	-58.3	nt	nt	nt
CN(C)c1ncc(S(=O)(=O)c2ccccc2)c(-c2ccccc2Cl)n1	-13.9	1.1	4.8	65.6*	0.4	i	+
CCCCOC(=O)Sc1nc2ccccc2o1	-12.2	2.8	14.1	71.1*	-0.5	i	i
Cc1scc(-c2n[nH]c(=S)n2Cc2ccccc2)c1C	-5.3	-7.2	2.3	50.9	-5.6	i	i
CC1=C(C#N)c2nc(N)c(C#N)c(C)c2/C1=C\c1ccc(OC(C)C)c(Cl)c1	nt	nt	13.3	-60.6	nt	nt	nt
C/C(=N\N=C(c1ccccc1)c1ccccc1)c1ccco1	0.8	3.8	7.0	81.3*	3.0	i	+
N#CC(c1cccc(C(F)(F)F)c1)(c1ncc(C(F)(F)F)cc1Cl)N1CCOCC1 (centres undefined)	-14.9	-11.5	10.6	47.4	-1.5	i	nt
COc1ccccc1-c1nnc2sc(-c3cc4ccccc4o3)nn12	-5.6	-10.9	nt	77.3*	7.8	nt	+
COC(=O)c1cc2ccsc2n1CC(=O)N(C)c1ccccc1	-21.6	-6.4	18.6	-7.5	-0.6	i	nt
CN=Cc1c(NC)nc2c(C)cccn2c1=O	-14.4	-4.5	10.2	-14.7	-3.1	i	nt
COc1c(O)cc2oc3cc(O)c(CC=C(C)C)c(O)c3c(=O)c2c1CC=C(C)C	nt	nt	16.3	51.1	nt	nt	i
O=C1NC2(CCN(C(=O)c3ccco3)CC2)Nc2ccccc21	nt	nt	3.6	-20.0	nt	nt	nt
CN(C)CCCN1c2ccccc2Sc2ccc3ccccc3c21	nt	nt	12.4	-17.0	nt	nt	nt
COc1ccccc1CN(CCCn1ccnc1)Cc1ccc2c(c1)CC(C)O2 (centres undefined)	nt	nt	6.8	3.0	nt	nt	nt
CCOC(=O)c1sc2cccc(Cl)c2c1N	-4.8	-4.5	11.5	17.3	2.5	i	nt
CC(C)(C)n1nnnc1C(c1ccncc1)N(Cc1ccccc1)Cc1ccco1 (centres undefined)	-22.1	-19.2	25.3	70.5*	-1.7	i	i
CCc1ccccc1OCC(=O)Nc1sc2c(c1C#N)CCCC2	nt	nt	7.5	-27.5	nt	nt	nt
NCC1OC(O[C@@H]2[C@H](O)C(OC3C(O)C(N)CC(N)C3OC3OC(CO)C(O)C(O)C3N)O[C@@H]2CO)C(N)C(O)C1O (some centres undefined)	nt	nt	15.6	-21.2	nt	nt	nt
O=C(O)c1cc2cc(F)ccc2[nH]1	-13.9	-4.5	11.5	113.4*!	0.6	i	i
O=C(Nc1ccccc1-c1nc2ccccc2s1)c1ccc(Br)o1	-5.8	-5.3	12.6	77.6*	0.3	i	+
Cc1cc2c3c(c1)C1(SCC(=O)N1c1ccc(F)cc1)C(=O)N3C(C)(C)CC2C (centres undefined)	-15.4	4.0	2.5	66.5*	-1.5	i	i
CCOC(=O)c1c(NC(=O)CSc2nnnn2CC)sc(C)c1C	-5.9	-19.2	17.9	60.2	-2.7	i	i
CCN(CC)C(=O)CN(c1cc2c(cc1OC)oc1ccccc12)S(=O)(=O)c1ccc(C)cc1	-6.0	-19.5	5.5	91.4*	-1.4	i	i
Cc1ccc(Cn2c(=O)n(Cc3ccco3)c(=O)c3ccccc32)cc1	-13.9	-1.0	8.5	67.7*	-1.9	i	+
CCCCNCC(=O)Nc1sc(C)c(C)c1C(=O)OCC	-21.5	-2.3	3.5	53.4	4.1	i	i
O=C(O)c1ccc(C(=O)O)c(C(=O)Nc2ccc3c(c2)Cc2ccccc2-3)c1	nt	nt	61.1*	92.2*	nt	nt	+
N#Cc1sc2nc(C3CC3)cc(-c3ccc(Cl)cc3)c2c1N	-12.9	-0.8	11.2	75.7*	-2.8	i	i
COc1cc(CN[C@@H]2CCC(=O)N[C@H]2c2cc(F)cc(F)c2)cc(OC)c1OC	nt	nt	2.0	-32.3	nt	nt	nt
